In the supplement of paper PMC11172423:
A number with no mark means an inactive call.

How the values were obtained:
[1] = system: Falciformispora senegalensis CBS197.79; assay: growth relative to untreated control; higher = less inhibition, active = 20 or less
In short: (§1)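 For each test, a hyphal fragment suspension of M. mycetomatis MM55 or F. senegalensis CBS197.79 was prepared in colourless RPMI 1640 with L-glutamine and MOPS at 68–72% transmission at 660 nm. Exposure to compound at 100 or 25 µM ran for 7 days at 37 °C in 96-well plates, followed by viability reading with MTS (2 h, 490 nm) or resazurin (600 nm). Growth corresponds to metabolic activity relative to the untreated growth control after correction of both with a blank of medium and dye.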

[2] = system: Madurella mycetomatis MM55; assay: as above
In short: as §1

Structure (SMILES)	growth ([1]; 25 µM)	growth ([1]; 100 µM)	growth ([2]; 25 µM)	growth ([2]; 100 µM)
CCn1cnc2c(N3CCCC(c4ccncc4)C3)ncnc21 (stereo not drawn)	99.7%	94.6%	84.4%	62.5%
O=C(c1ccc(Nc2nccc(-c3cc(Cl)cc(C(F)(F)F)c3)n2)cc1)N1CC(O)C1	88.9%	93.2%	110%	85.6%
CCOCCCNc1nc2cc(OC)c(OC)cc2c2nc(-c3ccccc3)nn12	93.1%	89.3%	95.5%	120%
Cc1c(-c2ccc(-c3ccccc3F)cc2)nc2ccc(F)cc2c1C(=O)O	103%	98.6%	115%	83.3%
COc1cc2nccc(Oc3ccc(NC(=O)C4(C(=O)Nc5ccc(F)cc5)CC4)cc3)c2cc1OC	83.6%	98.4%	99.9%	79.9%
COc1ccc(C(=O)N2CCC3(CC2)C(=O)N(CC(=O)NCC2CCCCC2)CN3c2ccccc2)c(OC)c1	91.9%	85.8%	67.1%	50.8%
CCOc1ccc(-c2nc(NC(=O)Cc3cccc(OC)c3)sc2C)cc1	93.7%	80.5%	99.6%	83.1%
Cc1ccc(C)c2sc(N(CCCn3ccnc3)C(=O)c3ccco3)nc12	38.5%	30%	5.97% (active)	7.8% (active)
Cc1cc(C(=O)N2CCOc3c(cc(-c4csc5ccccc45)cc3OCCc3ccccn3)C2)n(C)n1	90.1%	91.1%	5.62% (active)	87.7%
CCN1CCN(Cc2ccc(Nc3ncc(F)c(-c4cc(F)c5nc(C)n(C(C)C)c5c4)n3)nc2)CC1	101%	105%	80.5%	85.2%
C[C@H](/N=C(\N)c1cc2c(F)cc(F)cc2[nH]1)c1ccccc1	98.5%	15.3% (active)	35%	5.98% (active)
CNC(=O)c1cc(Oc2ccc(NC(=O)Nc3ccc(Cl)c(C(F)(F)F)c3)cc2)ccn1	103%	94.4%	45.7%	35.1%
Cc1ccccc1-c1noc(-c2ccccc2)n1	92.9%	86.5%	93.4%	60.5%
COc1ccc2c(c1)c(CC(=O)O)c(C)n2C(=O)c1ccc(Cl)cc1	111%	104%	79.7%	80.8%
O=C(NC1CCN(CCOc2ccc(Cl)cc2)CC1)c1c[nH]c2ccncc2c1=O	73.5%	84.8%	90.2%	102%
CNC(=O)c1cc(-c2n[nH]c3ccc(-c4nc(C5CCCN5)n[nH]4)cc23)ccc1F (stereo not drawn)	105%	106%	98.4%	71.5%
CN(C)c1cc(NC(=O)CNC(C)(C)C)c(O)c2c1C[C@H]1C[C@H]3[C@H](N(C)C)C(O)=C(C(N)=O)C(=O)[C@@]3(O)C(O)=C1C2=O	104%	107%	69.1%	104%
CN(C)CCCN1c2ccccc2CCc2ccc(Cl)cc21	51.5%	12.5% (active)	38.1%	3.39% (active)
COC(=O)[C@@]1(c2ccc(C)cc2)C[C@H]1CN1CCC(O)(c2ccccc2)CC1	95.2%	97.4%	77.2%	72.2%
CCOc1ccc(C=C2NCCc3cc(OCC)c(OCC)cc32)cc1OCC	112%	106%	73.2%	48%
COC(=O)C1=C(C)NC(C)=C(C(=O)OC)C1c1ccccc1[N+](=O)[O-]	98.9%	41.1%	89.7%	4.04% (active)
O=C(CCCN1CCC(O)(c2ccc(Cl)cc2)CC1)c1ccc(F)cc1	103%	14.2% (active)	76.2%	4.14% (active)
COc1ccc(-c2cnc3c(-c4ccccc4)c(-c4ccccc4)nn3c2N)cc1OC	93.2%	83.3%	86.3%	70.2%
CN[C@@H]1[C@H](O)[C@H](NC)[C@H]2O[C@@]3(O)C(=O)C[C@@H](C)O[C@H]3O[C@@H]2[C@H]1O	105%	102%	99.5%	71.3%

Structure (SMILES)	growth ([1]; 25 µM)	growth ([1]; 100 µM)	growth ([2]; 25 µM)	growth ([2]; 100 µM)
CN(C)C1CC(NC(=O)c2ccc(Nc3nccc(-c4ccc(Cl)c(C(F)(F)F)c4)n3)cc2)C1 (stereo not drawn)	96.6%	102%	7.71% (active)	6.2% (active)
C[C@H](NC(=O)c1cc2ccc(Cl)cc2n1C)c1ccccc1	93.6%	81.7%	99.6%	81.1%
CC[C@H](C)[C@@H]1NC(=O)c2csc(n2)[C@H]([C@@H](C)CC)NC(=O)c2csc(n2)CNC(=O)c2nc1oc2C	83.8%	100%	64.4%	44.8%
CC1(O)CN(C(=O)c2cccc(NC(=O)c3ccc(Nc4ccccn4)cc3)c2)C1	106%	107%	55.8%	141%
NS(=O)(=O)OC[C@@H]1C[C@@H](n2ccc3c(N[C@H]4CCc5ccccc54)ncnc32)C[C@@H]1O	112%	101%	85%	99.5%
CN(C)C[C]1[CH][CH][CH][C]1CNc1ccnc2cc(Cl)ccc12.[CH]1[CH][CH][CH][CH]1.[Fe]	59.2%	58%	33.7%	39.8%
CC(C)N1CCN(c2ccc(OC[C@H]3CO[C@](Cn4cncn4)(c4ccc(Cl)cc4Cl)O3)cc2)CC1	20.1%	7.6% (active)	3.57% (active)	2.95% (active)
CC(C)(C)Cn1c(N)nc2ccc(-c3[nH]c(C(C)(C)C)nc3-c3ccc(F)cc3)nc21	100%	55%	82.9%	3.85% (active)
CN1CCC(N2CCC(NC(=O)c3cc4c(F)cccc4s3)CC2)CC1	91.4%	15.5% (active)	131%	46.6%
O=C(Nc1ncc([N+](=O)[O-])s1)c1ccccc1O	95.8%	100%	72.6%	91.8%
CCOc1ccccc1NC(=O)Cn1c(=O)n(Cc2ccccc2)c(=O)c2c(C)c(C(=O)N(C)C)sc21	92.1%	108%	104%	109%
C=CC[C@@H]1/C=C(\C)C[C@H](C)C[C@H](OC)[C@H]2O[C@@](O)(C(=O)C(=O)N3CCCC[C@H]3C(=O)O[C@H](/C(C)=C/[C@@H]3CC[C@@H](O)[C@@H](OC)C3)[C@H](C)[C@@H](O)CC1=O)[C@H](C)C[C@@H]2OC	103%	105%	84.5%	48.1%
CN(C)CCOc1ccc2nc(-c3cccc(OCc4ccccc4)c3)[nH]c2c1C#N	50.2%	11.4% (active)	4.87% (active)	5.16% (active)
N#C/C(C(=O)c1ccccc1Cl)=C1\NC(c2ccccc2)=CS1	90.5%	100%	79.7%	45.4%
OC[C@H]1NC[C@H](O)[C@@H](O)[C@H]1O	94.7%	100%	101%	91.1%
Cc1cccc2c1N(C(=O)c1cc(Br)nn1-c1ncccc1Cl)CN(C(C)C)C2=O	94%	93.3%	91.9%	153%
Cc1ccc(-c2noc(-c3ccccc3)n2)cc1	90.2%	86.5%	43.1%	90.5%
N#CC[C@H](C1CCCC1)n1cc(-c2ncnc3[nH]ccc23)cn1	110%	103%	76.6%	92.4%
COc1ccc(-c2cc3ncnc(N4CCN(CCN5CCCC5)CC4)c3s2)cc1	7.35% (active)	14.9% (active)	4.86% (active)	4.96% (active)
CC(C)(C)NCc1ccc(Nc2ccnc3cc(Cl)ccc23)cc1O	95.8%	17.1% (active)	79.1%	3.73% (active)
CCS(=O)(=O)N1CC(CC#N)(n2cc(-c3ncnc4[nH]ccc34)cn2)C1	102%	104%	94.3%	80.3%
CC(C)Nc1cc2c(cn1)nc(Nc1cc(Cl)cc(C#N)c1)n2C1CCNCC1	97.8%	106%	106%	79.1%
NC(=O)C(c1ccccc1)(c1ccccc1)[C@@H]1CCN(CCc2ccc3c(c2)CCO3)C1	95.3%	97.9%	106%	79.1%
